Here are results for 57 compounds from PubChem BioAssay AID2014 (Sanford-Burnham Center for Chemical Genomics, 2009).

This test addresses Polyadenylate-binding protein 1 (Homo sapiens) (UniProt P11940). The experiment in a line: blockers of PABP interaction with poly(A) – biochemical, fluorescence polarization, uHTS, primary screen (AID 2014).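 Note: calls also rest on retests at 20 µM and on dose response follow-up.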 As to conditions: PABP-poly(A) RNA binding, stronger effect = higher value. (In general: Fluorescence polarisation rises when a labelled molecule tumbles more slowly, as on binding a larger partner.)

The whole screen tested about 290,000 compounds, of which about 3,000 (1%) were called active. The rule behind the calls is not given here. The list comes from a sample in which actives are over-represented; it also holds similar structures and randomly drawn compounds.

Broadly, the inhibition is the change of the read-out against control, counted positive when it falls.

Chain of Polyadenylate-binding protein 1 (Homo sapiens) (P11940 whole entry, looked up): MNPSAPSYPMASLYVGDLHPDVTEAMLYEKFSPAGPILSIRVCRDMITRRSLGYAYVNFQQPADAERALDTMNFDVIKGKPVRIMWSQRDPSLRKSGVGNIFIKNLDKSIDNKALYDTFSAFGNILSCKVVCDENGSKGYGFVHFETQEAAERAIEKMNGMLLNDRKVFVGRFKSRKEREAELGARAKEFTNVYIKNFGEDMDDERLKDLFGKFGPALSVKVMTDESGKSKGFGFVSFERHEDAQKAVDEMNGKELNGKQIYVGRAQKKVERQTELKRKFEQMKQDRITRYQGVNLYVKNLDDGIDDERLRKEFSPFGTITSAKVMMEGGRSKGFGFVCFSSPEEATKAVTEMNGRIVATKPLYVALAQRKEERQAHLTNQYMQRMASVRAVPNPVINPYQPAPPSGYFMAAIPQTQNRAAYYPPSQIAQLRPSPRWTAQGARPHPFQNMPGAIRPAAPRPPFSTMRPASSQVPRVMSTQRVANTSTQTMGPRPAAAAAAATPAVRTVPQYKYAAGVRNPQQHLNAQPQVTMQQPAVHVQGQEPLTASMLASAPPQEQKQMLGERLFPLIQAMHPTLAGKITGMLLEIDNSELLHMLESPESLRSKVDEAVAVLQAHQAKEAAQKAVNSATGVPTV

In the case of `O=S1(=O)CCN(Cc2ccccc2Cl)CC1`, the inhibition runs as follows: (at 35 µM) 33.1% (active); (confirmation repeats, at 20 µM) 64.5%.

Turning to `O=C(CCS(=O)(=O)c1ccc(Br)cc1)NCCc1ccc(Cl)cc1`, the inhibition (at 35 µM) was 19.8% (inactive) and the inhibition (confirmation repeats, at 20 µM) stood at 10.6%. For `Cn1c2ccccc2c(=O)c2c(=O)n(Cc3ccco3)c(COc3ccccc3)nc21`, the inhibition is 1.9% (active) (at 35 µM) and 54.5% (confirmation repeats, at 20 µM). For the compound `Cc1ccc(N(Cc2cc(=O)[nH]c3ccccc23)C(=O)CCl)cc1`, for the setting “at 35 µM”, the inhibition is 3% (inactive). Same read-out and setting: for `CN=C1S/C(=C\c2c(OC)cc(OC)cc2OC)C(=O)N1C` the value was 8.5% (inactive). On the same count and under the same terms, to `Cc1ccc(S(=O)(=O)N(CC(O)CN2CCCCC2)c2cccc([N+](=O)[O-])c2)cc1` (centres undefined) belongs -2.5% (inactive); to `Cc1cc2c(cc1C)[n+](C)cn2CC(O)COCC1CC=CCC1` (centres undefined), 77.8% (active). Regarding `COc1cccc(C2Nc3cccc4cccc(c34)N2)c1`, the inhibition was 25.6% (active) (at 35 µM) and 72.2% (confirmation repeats, at 20 µM). On to `CCc1cccc(C)c1NC(=O)CSc1nnc(-c2ccco2)n1N`, for which, for the setting “at 35 µM”, the inhibition was -0.1% (inactive). The same measure, in the same setting: to `CN(C)CCCn1c(=O)n(Cc2ccccc2)c(=O)c2c3c(sc21)CCCCC3` belongs -5.5% (inactive). In the case of `CN(C(=O)COC(=O)c1cc(-c2ccco2)nc2ccccc12)C1CCS(=O)(=O)C1` (centres undefined), the inhibition (at 35 µM) is 77.7% (active). As for `CCOc1ccc(-n2c(O)c(/C=N/Nc3nc(C)cc(C)n3)c3ccccc3c2=O)cc1`, the inhibition (at 35 µM) is 9% (inactive). On the same count and under the same terms, to `O=C(Nc1ccccc1)/C(=C\c1ccco1)NC(=O)c1ccco1` belongs 14.9% (inactive); to `Cc1ccc(CN2CCCOCCS2(=O)=O)cc1`, 5.7% (inactive); to `CN1/C(=C\C(=O)c2oc3ccccc3c2N)C(C)(C)c2ccccc21`, 15.4% (inactive).

Take `Cc1cccc(C)c1N1C(=O)CN(Cc2ccccc2)C1=S`: the inhibition (at 35 µM) was 8.2% (inactive).

Take `O=C(CN1CCCC1)N1CCN(c2ccccc2)CC1`: under “at 35 µM”, the inhibition is 0.4% (inactive).

With `COC(=O)C1(C)NC(c2ccc(F)cc2)C2C(=O)N(c3ccccc3)C(=O)C21` (centres undefined), where the note is “at 35 µM”, the inhibition was 10.8% (inactive). For `C[N+]1(CCNC(=O)/C=N/O)CCCCC1`, the inhibition (at 35 µM) is 63.4% (active). Still for that read-out and setting: to `O=C1NC(c2cccc(Cl)c2)Nc2ccccc21` (centres undefined) belongs -16.8% (inactive). The same measure, in the same setting: to `CCCCOC(=O)Cn1c(=O)n(CC(=O)OCCCC)c2cc(C)ccc21` belongs -8.1% (inactive).

Turning to `COc1ccc2cc(C(=O)NCC3CCCO3)[nH]c2c1` (centres undefined), under “at 35 µM”, the inhibition was 0.3% (inactive). Still for that read-out and setting: for `CC1CCN(S(=O)(=O)c2ccc3[nH]c(=O)ccc3c2)CC1` the value was -3.1% (inactive); for `Cc1nc2ccccc2c(=O)n1Cc1ccc([N+](=O)[O-])cc1`, -8.9% (inactive); for `O=C(NCCCn1ccnc1)C(=O)NCC1OCCN1S(=O)(=O)c1cc(F)ccc1F` (centres undefined), 58.4% (active). With `O=C(CCCN1CCc2[nH]c3ccc(F)cc3c2C1)c1ccc(F)cc1`, the inhibition (at 35 µM) was -1.4% (inactive). Regarding `COc1ccc(N(Cc2ccc(N(C)C)cc2)C(=O)c2ccc(S(C)(=O)=O)cc2)cc1`, for the setting “at 35 µM”, the inhibition was -1.6% (inactive). Same read-out and setting: to `CS(=O)(=O)c1ccc2c(c1)SC1=NC(=O)/C(=C/c3ccco3)C(=N)N12` belongs 91% (active). Still for that read-out and setting: to `Cc1c(-c2ccccc2)nc(N)c(C#N)c1-c1cccs1` belongs -3.2% (inactive). Same read-out and setting: for `COCc1cc(C)n(CC(=O)NCC2CCCO2)c(=O)c1C#N` (centres undefined) the value was -1.9% (inactive). Consider `O=C(COc1ccc([N+](=O)[O-])cc1)Nc1ccc(N2CCCC2)cc1`, for which the inhibition (at 35 µM) was 7% (inactive). As for `O=C(NCCN1CCOCC1)c1ccc(/C=C2\Sc3ccccc3N(Cc3ccc(F)cc3)C2=O)cc1`, the inhibition (at 35 µM) is -1.5% (inactive).

With `O=C(N/N=C/c1ccc(OCc2ccccc2)cc1)c1ccc(O)cc1`, the inhibition (at 35 µM) is -15.7% (inactive). Still for that read-out and setting: for `O=C1c2ccccc2S(=O)(=O)N1Cc1c(F)cccc1Cl` the value was 5.7% (inactive); for `Cc1ccc(-c2csc(N(Cc3ccco3)C(=O)c3cccs3)n2)cc1`, -9.4% (inactive). On the same count and under the same terms, to `COc1ccc(C(O)(C2CCCCC2)C(CN2CCCC2)c2ccccc2)cc1` (centres undefined) belongs 12.9% (inactive); to `CCCC1=Nc2cc(C(=O)NCCN3CCCC3)ccc2Sc2ccccc21`, -16.5% (inactive).

Take `COc1ccc(CNC(=O)c2cc3c(=O)n4ccccc4nc3n(CC3CCCO3)c2=N)cc1` (centres undefined): the inhibition (at 35 µM) is -5.2% (inactive). On the same count and under the same terms, to `C=CCn1c(=S)[nH]c2scc(-c3ccco3)c2c1=O` belongs 69.3% (active). Same read-out and setting: to `CSc1nc(-c2ccco2)nn1C(=O)CCc1ccccc1` belongs 7.1% (inactive); to `Cc1cccc(N(C(=O)Cn2nnc(-c3ccc(C)o3)n2)C(C(=O)NC2CCCC2)c2ccncc2)c1` (centres undefined), 11.1% (inactive); to `O=C(c1ccco1)N1CCN(Cc2cccc(C(F)(F)F)c2)CC1`, 6.5% (inactive). On the same count and under the same terms, to `CCCCOC(=O)c1[nH]c(C)c(C(=O)OC)c1C` belongs -3.8% (inactive). Take `Cc1ccc(N2CCN(C(=O)c3cccs3)CC2)c(C)c1`: for the setting “at 35 µM”, the inhibition is 3.2% (inactive). Same read-out and setting: to `COc1ccccc1OC(C)C(=O)Nc1ccc(S(=O)(=O)Nc2nccs2)cc1` (centres undefined) belongs 4.4% (inactive).

For `Cc1cc(Cl)c2oc(C(=O)N3CCC(O)(c4ccccc4)CC3)c(C)c2c1`, the inhibition (at 35 µM) was 3.6% (inactive).

`CS(=O)(=O)C1=NN2C(=N)/C(=C\c3ccc(OCCOc4ccccc4)cc3)C(=O)N=C2S1`: the inhibition (at 35 µM) was 16.8% (inactive).

On to `O=C(CSc1ncccn1)N1CCCC1`, for which the inhibition (at 35 µM) was 9.6% (inactive).

Regarding `CCCc1nc(-c2cc3cc(C)ccc3[nH]c2=O)no1`, the inhibition reads like this: (at 35 µM) 61.5% (active); (confirmation repeats, at 20 µM) 60%. Take `CCCSc1nc(NCc2ccco2)c2c3c(sc2n1)COC(C)(CC)C3` (centres undefined): for the setting “at 35 µM”, the inhibition is 9.5% (inactive). Still for that read-out and setting: to `O=C(/C=C/c1ccco1)NC(=S)N1CCCCC1` belongs 1.1% (inactive); to `COCCCNc1nc2c(-c3cccc(C)c3)nnn2c2ccc(Cl)cc12`, 3.2% (inactive). On to `CCN(CC)c1ccc(/C=N/Nc2nc(C)cc(C)n2)c(O)c1`, for which the inhibition (at 35 µM) is 16.6% (active) and the inhibition (confirmation repeats, at 20 µM) was 67.4%. Take `O=C(N/N=C/c1ccc([N+](=O)[O-])o1)c1cccc(S(=O)(=O)N2CCOCC2)c1`: the inhibition by setting is: (at 35 µM) -5% (inactive); (confirmation repeats, at 20 µM) 12.9%. For the compound `O=C(NC(Cc1ccc(O)cc1)C(=O)O)/C(=C/c1ccccc1)NC(=O)c1ccccc1` (centres undefined), the inhibition (at 35 µM) is 2.8% (inactive).

Turning to `Cc1cc2ccccn2c1C(=O)c1cccc(F)c1`, the inhibition (at 35 µM) is 2.5% (inactive). The same measure, in the same setting: for `Cc1ccc(C(=O)NC2CCN(C(=O)Nc3ccc(F)cc3)CC2)cc1` the value was 10.6% (inactive).
